# FLuc modulator: inhibits or activates purified firefly luciferase, miR-21 counter-screen | purified FLuc, Km substrates, luminescence inhibition | Potency, µM (doses to about 57.5 µM), for the others: at the highest dose activity change, negative = inhibition, hits mostly inhibitors | actives 6.9% (n = 360,000) | AID 588342;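 note: plate controls were vehicle for no effect and reference inhibitor for full effect; nearly all actives have a fitted effect of over 55% in size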
# Target sequence (P08659 whole entry, looked up): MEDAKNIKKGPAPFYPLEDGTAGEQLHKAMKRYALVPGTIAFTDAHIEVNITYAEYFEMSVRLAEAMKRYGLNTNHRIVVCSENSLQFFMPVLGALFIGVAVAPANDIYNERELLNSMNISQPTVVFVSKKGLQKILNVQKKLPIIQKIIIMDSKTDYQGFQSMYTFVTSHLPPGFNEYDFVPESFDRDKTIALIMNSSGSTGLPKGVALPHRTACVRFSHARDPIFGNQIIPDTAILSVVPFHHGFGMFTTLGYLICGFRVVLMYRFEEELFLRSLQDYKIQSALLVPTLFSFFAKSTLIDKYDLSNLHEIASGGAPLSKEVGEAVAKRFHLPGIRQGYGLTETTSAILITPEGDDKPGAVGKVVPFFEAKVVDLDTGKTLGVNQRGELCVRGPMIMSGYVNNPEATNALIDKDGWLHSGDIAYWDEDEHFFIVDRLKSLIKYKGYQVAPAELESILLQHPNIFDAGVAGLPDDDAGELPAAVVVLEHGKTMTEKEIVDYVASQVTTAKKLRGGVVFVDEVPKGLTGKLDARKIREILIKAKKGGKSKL
#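 Purified P. pyralis luciferase, 10 nM final, with Km-level 10 uM D-luciferin and 10 uM ATP in 50 mM Tris acetate pH 7.5, 10 mM Mg acetate, 0.01% Tween-20, 0.05% BSA; 6-point qHTS titration about 60 µM downward; luminescence read.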
# Luc counter: blocks Kinase-Glo luciferase, a counter-screen artifact. Q27757. Kinase-Glo luciferase, ATP luminescence, 8 min. Potency, µM (titrated, usually from 38.3 µM), without a hit: at the top dose activity change, negative = inhibition, usual class: inhibitors. actives 0.28% (n = 200,000); note: % is set by controls: 0 for no effect and ±100 for the full control effect; nearly all actives have a fitted effect of over 60% in size
#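 Compound is pinned into ATP-containing buffer (10 uM ATP, imidazole pH 7.2, 7 mM MgCl2). Kinase-Glo luciferase reagent is then added. Light output is recorded following an 8-min room-temperature incubation.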
# Rab9 promoter act: activators of Rab9 promoter; Huh7 Rab9 promoter-luciferase reporter, luminescence, 24 h; Potency, µM (top dose mostly 9.22 µM), for inactives: at the top dose activation, negative = inhibition, hits mostly activators; actives 2.8% (n = 320,000); note: % of control where 0% means no effect; nearly all actives have a fitted effect of over 60% in size
#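 Cells were plated at 1500 per well in reduced-serum medium with 10% FBS and left 2 h. Compound in DMSO was then added for 24 h at 37 °C. Reporter signal was read by luminescence after 10 min with luciferase detection reagent.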
# SMN2 splice up: SMN2 splice variant enhancement; HEK293 SMN2-luciferase splicing reporter, luminescence, 30-36 h; Potency, µM (titrated, usually from 46.1 µM), for the others: top-dose activity change, positive = activation, hits mostly activators; actives 2.8% (n = 210,000); AID 1458; note: % of control where 0% means no effect; nearly all actives have a fitted effect of over 55% in size
#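 HEK293 cells carry an SMN2 minigene-luciferase reporter in which exon 7 inclusion puts luciferase in frame. Cells were seeded at 2000 cells/well, attached for 10-12 hours, then exposed to compounds for 30-36 hours at 37C before ONE-Glo luminescence.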
# NPC1 prom act: activators of NPC1 promoter | actives 2.4% (n = 320,000) | Potency, µM (series often up to 9.22 µM), for inactives: top-dose activation, actives largely listed as activators | Huh7 NPC1 promoter luciferase reporter, 24 h | AID 485313; note: % of control where 0% means no effect; nearly all actives have a fitted effect of over 60% in size
#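 NPC1 promoter–luciferase Huh7 cells; 24 h compound; luminescence.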
# Numbers without * were called inactive; ? = inconclusive; . = no result shown; [ ] = another dose, or the depositor's remark. In the library only some 7.3% were active in any assay of this set; here they are far more common. Calls come from the whole dose curve; as a rule, active = well fitted curve in the direction sought with a large enough effect; inconclusive = small, poorly fitted or top-dose-only effect, or another doubt; inactive = no such curve, though single readings can be large; an effect the other way counts as inactive or inconclusive. Potency is the fitted concentration of half-maximal effect.
SMILES,FLuc modulator,Luc counter,Rab9 promoter act,SMN2 splice up,NPC1 prom act
CCN(CC)S(=O)(=O)c1ccc2c(c1)N(CC(=O)NCCc1ccccc1)C(=O)CO2,-6%,.,.,?,.
CCOC(=O)c1ccc(NC(=O)CC2C(=O)N(c3ccc(F)cc3)C(=O)N2Cc2ccc(C)cc2)cc1 (centres undefined),-15%,.,.,-4%,.
CSCCNC(=O)c1cccc(Cl)c1,1%,-6%,-1%,-10%,-2%
S=C(NCc1ccccn1)Nc1ccc(Br)cc1Cl,?,3%,3.2µM*,11µM*,29%
COc1ccc(NC(=O)c2c(-c3ccc(C)cc3)nnc3ccccc23)c(OC)c1,-12%,.,.,.,.
Cc1ccc(C(=O)Nc2ccc(S(=O)(=O)Nc3onc(C)c3C)cc2)cc1,12µM*,.,.,-3%,.
COc1cc(/C=C(\C#N)C(=O)Nc2ccc3c(c2)OCCO3)ccc1O,0.27µM*,.,12%,.,-5%
CC1CCCN(C(=O)COC(=O)CNC(=O)c2sc3ccccc3c2Cl)C1 (centres undefined),24µM*,.,-4%,.,-4%
Cc1ccc(NC(=O)c2cccc(OCc3c(C)noc3C)c2)cc1,24µM*,-3%,1%,-5%,9%
CCOc1cnc(-c2ccc(Cl)cc2)o1,21µM*,6%,15%,16%,0%
Cc1ccccc1Cn1c(=O)n(Cc2ccc3c(c2)OCO3)c(=O)c2oc3ccccc3c21,-2%,.,.,.,.
Clc1ccc(-c2csc(-c3cccnc3)n2)s1,13µM*,.,24%,.,22%
O=C(Nc1nnc(-c2ccco2)s1)C1CCCCC1,?,12%,3.2µM*,-9%,3.5µM*
Cc1nn(C)cc1/C=N/NC(=O)c1ccco1,17µM*,.,?,.,25%
CCOc1ccccc1C(=O)Nc1cc(-c2nc3cccnc3s2)ccc1C,9.5µM*,.,.,.,.
Cc1cc(=O)[nH]c2nnc(SCC(=O)Nc3cc(C(F)(F)F)ccc3Cl)n12,3%,.,.,.,.
Clc1ccc(CSc2nnc(-c3ccc4c(c3)OCO4)o2)cc1,?,-1%,-2%,-10%,3%
CCOC(=O)Cc1csc(NC(=O)c2ccc(F)cc2)n1,?,.,0%,.,-3%
CCN1CCC(N2CCN(c3ccc(F)cc3)CC2)CC1,6%,.,-5%,.,-2%
CCN(CC)c1ccc(NC(=O)c2cc3c(OC)cccc3[nH]2)cc1,7.6µM*,.,5%,.,-3%
Cc1c(C(=O)Nc2ccc(Nc3ccccc3)cc2)cccc1[N+](=O)[O-],-3%,.,-3%,.,-10%
COc1ccc(OC)c(Nc2ncnc3c2cnn3-c2ccccc2)c1,?,0%,-1%,10%,10%
CCOc1cccc(NC(=O)C2CC(=O)N(C)C(=Nc3cccc(OC)c3)S2)c1 (centres undefined),-10%,.,.,-55%,.
O=C(Nc1sc2c(c1C(=O)NCc1ccccc1)CCCC2)c1cc(=O)c2ccccc2o1,-12%,.,.,-6%,.
COc1ccc(NC(=O)c2c(Cl)nc3ccccn23)cc1,?,-2%,3.2µM*,?,30%
SMILES,FLuc modulator,Luc counter,Rab9 promoter act,SMN2 splice up,NPC1 prom act
CC(C)(C)c1csc(NC(=O)c2ccc3nccnc3c2)n1,8.5µM*,0%,3.5µM*,14%,2.5µM*
Cc1ccccc1C(=O)N1c2ncnn2C2(CCCCC2)[C@@H]2CCCC[C@@H]21,2%,.,.,.,.
O=c1[nH]cnc2cc(-c3ccc(Br)cc3)sc12,7.6µM*,.,2.8µM*,.,2.5µM*
Cc1cc(O)c(C(=O)Cc2csc(C)n2)c(O)c1,27µM*,-2%,4µM*,?,?
Nc1nc(-c2ccc3ccccc3c2)cc(-c2cc(-c3ccc4ccccc4c3)nc(N)n2)n1,.,-1%[7.66 µM],.,-2%[9.22 µM],.
O=C(Nc1ccc(C(=O)N2CCCCC2)cc1)c1nsc2ccccc12,1.3µM*,.,.,.,.
COc1ccc(NC(=O)O/N=C2/CCCc3ccc(OC)cc32)cc1,?,.,-28%,.,-4%
COCCOC(=O)c1[nH]c2c(c1C)C(=O)C(C(=O)OC)C(C)C2 (centres undefined),9.5µM*,-5%,3.5µM*,11µM*,?
CN(C)/C=N/c1sc2c(c1C#N)CCCC2,?,-3%,26%,-28%,22%
N#Cc1ccsc1NC(=O)c1ccc(Cl)c([N+](=O)[O-])c1,6µM*,.,9%,.,-2%
CCOC(=O)Cn1c(=O)oc2cc(S(=O)(=O)N3CCN(c4cc(C)ccc4C)CC3)ccc21,5%,.,.,1%,.
C(=N\Nc1nncc2ccccc12)/c1ccccn1,1.7µM*,.,?,.,?
N/C(=N\OC(=O)c1ccc(Br)o1)c1cccnc1,?,-8%,?,.,27%
Cc1ccc(C2=NNC(C(O)C(O)C(O)C(C)O)S2)cc1 (centres undefined),24µM*,-1%,17%,-3%,27%
CCCCCCSc1cccc(-c2nc3cc(C)ccn3c2NC2CCCCC2)c1,-7%,.,-13%,.,-13%
CCC(=O)Nc1ccc(N2CCCCC2)cc1,?,-3%,28%,-10%,23%
C=CCOC(=O)COc1ccc2c(C)c(CC)c(=O)oc2c1,12µM*,1%,-3%,29%,5%
c1ccc(-c2csc(NNC3=NCCCCC3)n2)cc1,15µM*,-6%,12%,-1%,0%
O=S(=O)(Nc1ccc(-c2cn3ccccc3n2)cc1)c1ccccc1,13µM*,.,23%,.,25%
CC(=O)CCOC1CCCCO1 (centres undefined),.,-1%,.,-1%,.
Cc1cc(C)c(S(=O)(=O)Nc2ccc3oc(C)c(C(=O)OC(C)C)c3c2)cc1C,-19%,.,.,-21%,.
Clc1ccc2nc(N3CCCCC3)[nH]c2c1,4.8µM*,-20%,1.4µM*,14µM*,1.6µM*
Cc1cccc2[nH]c(-c3ccc(NC(=O)c4ccco4)cc3)nc12,4.8µM*,?,1µM*,14µM*,2.2µM*
Cc1ccc(-c2nnc(-c3ccc(Br)cc3)o2)o1,3µM*,-1%,3.2µM*,13µM*,?
COc1cccc(Nc2cc(C)nc3nc(-c4ccc(Cl)cc4)nn23)c1,-1%,.,.,12%,.
SMILES,FLuc modulator,Luc counter,Rab9 promoter act,SMN2 splice up,NPC1 prom act
CCc1ccc(-c2cc(C(=O)N/N=C/c3ccco3)[nH]n2)cc1,?,-5%,1%,0%,13%
CC(=O)c1ccc(N2CCN(c3ncnc4c3cnn4-c3cc(Cl)ccc3C)CC2)cc1,-4%,.,.,.,.
CCOC(=O)c1ccccc1NC(=O)c1cc2c(s1)-c1ccccc1SC2,-1%,.,.,12%,.
Cc1ccc(CCNC(=O)CCCc2nnc3n(C)c(=O)c4sccc4n23)cc1,-6%,.,.,-4%,.
OCc1cn(-c2ccccc2)nc1-c1ccc(Br)cc1,17µM*,.,?,.,?
O=C(NCc1cccnc1)c1cc(-c2ccccc2)on1,?,1%,?,16µM*,29%
N#CC1=C(N)N(c2ccc(F)cc2)C2=C(C1c1ccc(O)cc1)S(=O)(=O)CC2 (centres undefined),21µM*,?,1%,-31%,0%
